HTT promoter inh: inhibitors of huntingtin promoter activity; Potency, µM (top dose mostly 57.5 µM), most hits filed as inhibitors; 48,000 tested, 0.93% active; HEK293 HTT promoter firefly luciferase reporter, 24 h; note: nearly all actives have a fitted effect of over 50% in size
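HEK293 Fluc reporter, 2,500 cells/well, 24 h pre-culture; cpds up to 57.5 uM final, 24 h 37 degrees C; Dual-Glo, 10 min RT; normalized vehicle = 0%, zero RLU = -100%.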
HTT-AS act: activators of huntingtin-antisense promoter activity; Potency, µM (titrated, usually from 57.5 µM), hits mostly activators; HEK293 HTT-AS promoter firefly luciferase reporter, 24 h; response scale: percent change from vehicle, -100% = no light; 48,000 tested, 0.24% active; note: nearly all actives have a fitted effect of over 55% in size
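HEK293 cells carrying firefly luciferase reporters were seeded at 2,500 per well in Opti-MEM and cultured for 24 h. They were then treated with compounds at up to 57.5 uM final for 24 h at 37 degrees C before Dual-Glo luminescence readout.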
FH mod: Identification of activators of human fumarate hydratase by quantitative high-throughput screening. Fumarate hydratase, mitochondrial (Homo sapiens), P07954. FH coupled MDH/diaphorase resazurin fluorescence, 15 min. Potency, µM (doses to about 79.9 µM), usual class: inhibitors. 54,000 tested, 0.22% active; note: the screen sought activators but most active calls are inhibition curves; nearly all actives have a fitted effect of over 45% in size
Target sequence (P07954 whole entry, looked up): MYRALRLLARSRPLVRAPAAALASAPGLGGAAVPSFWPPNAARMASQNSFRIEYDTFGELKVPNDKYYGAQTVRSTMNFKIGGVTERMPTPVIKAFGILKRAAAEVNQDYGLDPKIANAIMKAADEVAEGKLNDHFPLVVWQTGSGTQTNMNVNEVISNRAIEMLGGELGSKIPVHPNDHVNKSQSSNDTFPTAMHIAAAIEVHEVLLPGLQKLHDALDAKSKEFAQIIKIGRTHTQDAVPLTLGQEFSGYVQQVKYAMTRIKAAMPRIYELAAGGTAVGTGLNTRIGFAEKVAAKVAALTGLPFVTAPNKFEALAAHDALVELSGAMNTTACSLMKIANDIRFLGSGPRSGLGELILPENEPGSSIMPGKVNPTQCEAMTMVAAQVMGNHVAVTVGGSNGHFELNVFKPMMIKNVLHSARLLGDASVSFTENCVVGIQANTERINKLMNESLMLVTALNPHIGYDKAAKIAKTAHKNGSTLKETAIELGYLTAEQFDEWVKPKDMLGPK
NTMT1 inh: NTMT1 methyltransferase inhibition; Q9BV86; NTMT1 MTase-Glo SAH luminescence, purified enzyme; Potency, µM (titrated, usually from 114 µM), actives largely listed as inhibitors; 59,000 tested, 2.5% active; note: nearly all actives have a fitted effect of over 65% in size
Hits are given with their value; . = inactive; ? = inconclusive; / = no result shown; ! = not confirmed by another sample; [ ] = dose if it differs, or a comment. Rows were chosen to be rich in hits. Some 2.6% of all compounds tested hit in one or more screens of this group. Calls come from the whole dose curve; as a rule, active = well fitted curve in the direction sought with a large enough effect; inconclusive = small, poorly fitted or top-dose-only effect, or another doubt; inactive = no such curve, though single readings can be large; an effect the other way counts as inactive or inconclusive.

SMILES	HTT promoter inh	HTT-AS act	FH mod	NTMT1 inh
COc1ccc(-c2nc(CSCC(=O)N3CCN(c4ccc(OC)cc4)CC3)c(C)o2)cc1	?	.	.	.
C[C@@H]1O[C@@H](O[C@@H]2[C@@H](O)[C@@H](O[C@]3(CO)O[C@H](CO)[C@@H](O)[C@@H]3OC(=O)/C=C/c3ccc(O)cc3)O[C@H](CO)[C@H]2OC(=O)/C=C/c2ccc(O)cc2)[C@H](O)[C@H](O)[C@H]1O[C@@H]1O[C@@H](C)[C@H](O[C@@H]2OC[C@](O)(CO)[C@H]2O)[C@@H](O)[C@H]1O	/	/	.	.[12.6 µM]
CC(=O)Oc1ccc2c(c1)CC[C@@H]1[C@@H]2CC[C@]2(C)[C@@H](O)CC[C@@H]12	.	.	.	25µM
Cc1ccc(Nc2ncnc3c2cnn3-c2ccccc2)c(C)c1	.	?	.	11.2µM
CCCc1ccc(OCC(=O)Nc2sc3c(c2C(=O)OC)CCCCC3)cc1	.	.	.	89µM
C[Se]CCC(N)C(=O)O (configuration not stated)	.	.	.	16µM!
Cc1ccc(-c2cc(C(=O)Nc3cccc(S(N)(=O)=O)c3)c3ccccc3n2)cc1C	/	/	/	.
Cc1nn2c(=O)cc(COC(=O)c3cccc(NC(=O)COc4ccc(C)c(C)c4)c3)nc2s1	.	.	.	.
Cc1ccc(CNC(=O)c2ccc3nc(N4CCCCC4)sc3c2)cc1	?	.	.	.
Cc1ccc2cc3cc(C(=O)N4CCN(c5cccc(C(F)(F)F)c5)CC4)sc3nc2c1	.	.	.	.
Cc1ccc(C)c(SC2=NS(=O)(=O)c3cc(C(=O)NCc4ccccc4)ccc32)c1	/	/	/	.
CC1=CC(=O)OC(C)(CC(C)(O)C(=O)O)C1 (configuration not stated)	/	/	.	.
COc1ccc(Cn2c(CO)cnc2SCc2ccc(F)cc2)cc1	32µM	.	.	89µM
CCOc1ccc(-c2nc(CSCC(=O)N3CCN(c4cccc(C(F)(F)F)c4)CC3)c(C)o2)cc1	16µM	.	?	.
COc1ccc(S(=O)(=O)N(C(=O)c2ccncc2)c2ccc3oc(C)c(C(C)=O)c3c2)cc1	14µM	.	.	.
COc1ccc(NCc2cccn2-c2nnc(N3CCCCC3)s2)cc1OC	7.9µM	.	?	.
COc1ccc(Nc2ncnc3sc4c(c23)CCCC4)cc1	.	.	.	22µM
N#C/C(=C\c1ccc(-c2ccc(C(=O)O)cc2)o1)c1nc2ccccc2[nH]1	.	?	28µM	45µM
CC1=C(C(=O)OC(C)C)C(c2cccc([N+](=O)[O-])c2)C(C(=O)OC2CN(C(c3ccccc3)c3ccccc3)C2)=C(N)N1 (configuration not stated)	?	.	.	.
CCOC(=O)c1c(-c2ccc(C)o2)csc1NC(=O)CSc1nnnn1-c1ccccc1	/	/	/	3.5µM
CC(C)Oc1ccc(-c2cnc3c(-c4ccnc5ccccc45)cnn3c2)cc1	/	/	.	.
CC(O)C/C=C/C=C/C(=O)OC1C=C2COC(=O)C2(O)C2(C)CCCC(C)(C)C12 (configuration not stated)	/	/	.	.
O=S(=O)(/N=C/c1c(O)ccc2ccccc12)c1cccs1	/	/	16µM	?
CC1CCN(c2nc3ccc(C(=O)NCCc4ccc(S(N)(=O)=O)cc4)cc3s2)CC1	0.4µM	?	.	89µM
COc1ccc(Cn2c(=O)[nH]c3cc(C(=O)N4CCN(c5cccc(Cl)c5)CC4)ccc3c2=O)cc1	.	.	.	.
SMILES	HTT promoter inh	HTT-AS act	FH mod	NTMT1 inh
CCCc1nnc(NC(=O)Nc2ccccc2Cl)s1	.	3.5µM	.	.
CC1Cc2ccccc2N1S(=O)(=O)c1nnc(NC(=O)c2cccc(F)c2)s1 (configuration not stated)	25µM	.	.	.
COc1ccc(-c2noc(N3CCC(C(=O)Nc4ccc(F)cc4Cl)CC3)n2)cc1	1.78µM	.	.	.
O=C(CCn1cnc2onc(-c3ccc(F)cc3)c2c1=O)Nc1ccc(F)c(Cl)c1	22µM	.	.	.
CCc1nn2c(=O)cc(COC(=O)c3ccccc3)nc2s1	.	3.98µM	.	.
Cn1cc(C2=C(c3c4n(c5ccccc35)CCC(CN)C4)C(=O)NC2=O)c2ccccc21 (configuration not stated)	?	.	.	40µM!
CC(C)c1onc(-c2c(Cl)cccc2Cl)c1COc1ccc(C=Cc2cccc(C(=O)O)c2)c(Cl)c1	.	?	?	17.1µM
CCOC(=O)c1cnn(-c2ccc(C(=O)Nc3ccc(C(C)=O)cc3)cc2)c1N	.	.	?	.
COc1ncc(Nc2ncc([C@@H](C)N3CCN(S(C)(=O)=O)CC3)cc2-c2nc(C)nc(N)n2)cc1F	/	/	.	.
CCOC(=O)c1c(C)oc2ccc(N(C(=O)c3ccncc3)S(=O)(=O)c3ccc(F)cc3)cc12	?	.	.	.
CC(C)C(=O)OC[C@H]1O[C@@H](n2ccc(N)nc2=O)[C@](C)(F)[C@@H]1OC(=O)C(C)C	/	/	.	.
Cc1ccc(NS(=O)(=O)c2ccc3c(c2)CCCN3C(=O)C2CCC2)cc1Cl	22µM	.	?	.
COc1cccc(CNS(=O)(=O)c2ccc(N3CCCCS3(=O)=O)cc2)c1	16µM	.	.	.
COc1cc(/C=C(\C#N)C(=O)c2ccc(O)c(O)c2)cc(I)c1O	/	/	7.9µM	/
CCOC(=O)c1ccc(NC(=O)c2c(NCc3cccc(OC)c3OC)sc3c2CCC3)cc1	.	.	.	56µM
CCC1CN(C(=O)N2CCC(C(=O)N3CCN(c4cccc(C)c4C)CC3)CC2)c2ccccc2O1 (configuration not stated)	20µM	.	?	.
CCCCNc1ncc2c(-c3ccc(S(=O)(=O)N4CCOCC4)cc3)nn(C3CCC(O)CC3)c2n1 (configuration not stated)	/	/	.	.
O=C(Nc1noc2ccccc12)c1ccc(F)cc1	.	?	.	?
COc1ccc(-c2noc(N3CCC(C(=O)N4CCN(c5ccccc5OC)CC4)CC3)n2)cc1	12.6µM	.	.	.
Cc1ccc(-n2ncc3c(NC(C)c4ccccc4)ncnc32)cc1 (configuration not stated)	.	.	.	.
CC(C)(C)OC(=O)N1CCN(c2ccc(NCc3ccc(-c4ccc(C#N)cc4)nc3)cc2)CC1	/	/	/	.
COc1ccc(S(=O)(=O)N(CC(=O)Nc2cc(C)ccc2OC)Cc2ccccc2)cc1	.	.	?	2.5µM
CCOc1ccccc1C(=O)Nc1ccc(-n2nncc2-c2ccccc2)cc1	?	.	.	.
COC(=O)CSCc1nc(-c2ccc(C(=O)OC)cc2)oc1C	2µM	.	.	.
CC1CCN(S(=O)(=O)c2nnc(NC(=O)c3cccc(F)c3)s2)CC1	.	.	.	.
CCc1ccc(NC(=O)c2cc(-c3cccs3)on2)cc1	.	?	.	.
